# In the library only some 21% were active in any assay of this set; here they are far more common.
# TDP1 cell noCPT = qHTS for Inhibitors of human tyrosyl-DNA phosphodiesterase 1 (TDP1): qHTS in cells in absence of CPT; Potency, µM (top dose mostly 46.2 µM), usual class: inhibitors; actives 15% (n = 420,000); DT40 Tdp1-/- hTDP1 cells, no CPT, ATP luminescence, 48 h; also: nearly all actives have a fitted effect of over 55% in size
#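 Seeded 400 DT40-hTDP1 cells/well (vehicle DMSO, no 20 nM CPT); pinned compounds; ≥48 hr at 37 °C; CellTiter-Glo luminescence as viability measure.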
# IL-1B inflam inh = qHTS for Inhibitors of Inflammasome Signaling: IL-1-beta AlphaLISA Primary Screen. THP-1 LPS/ATP IL-1B secretion, AlphaLISA, 16 h; active compounds read low. activity change, % at 57.5 µM. actives 4.7% (n = 360,000). AID 743279, 2014; in the data active = activity change below about -50%; inconclusive = mostly about -30% to -49%
#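 Secreted IL-1B measured by AlphaLISA bead assay after 16 h compound exposure of THP-1 cells; compounds (final up to 57.5 uM) added 1 h before LPS (250 ng/mL) and ATP (1.25 mM) stimulation; lower signal means less secretion.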
# VP16 counter = VP16 counterscreen qHTS for inhibitors of ROR gamma transcriptional activity; actives 3.5% (n = 310,000); Potency, µM (titrated, usually from 53.6 µM), actives largely listed as inhibitors; Drosophila S2 Gal4-VP16 UAS-luciferase, luminescence, 20 h;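 also: Gal4-VP16 expression switched on by copper sulfate through the metallothionein promoter; nearly all actives have a fitted effect of over 50% in size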
# RORgamma inh = qHTS for inhibitors of ROR gamma transcriptional activity; Nuclear receptor ROR-gamma (Mus musculus), P51450; Drosophila S2 Gal4-RORgamma UAS-luciferase reporter, 20 h; Potency, µM (series often up to 53.6 µM), hits mostly inhibitors; actives 5.4% (n = 310,000); also: nearly all actives have a fitted effect of over 60% in size
# Target sequence (P51450 whole entry, looked up, the tested form may be a part): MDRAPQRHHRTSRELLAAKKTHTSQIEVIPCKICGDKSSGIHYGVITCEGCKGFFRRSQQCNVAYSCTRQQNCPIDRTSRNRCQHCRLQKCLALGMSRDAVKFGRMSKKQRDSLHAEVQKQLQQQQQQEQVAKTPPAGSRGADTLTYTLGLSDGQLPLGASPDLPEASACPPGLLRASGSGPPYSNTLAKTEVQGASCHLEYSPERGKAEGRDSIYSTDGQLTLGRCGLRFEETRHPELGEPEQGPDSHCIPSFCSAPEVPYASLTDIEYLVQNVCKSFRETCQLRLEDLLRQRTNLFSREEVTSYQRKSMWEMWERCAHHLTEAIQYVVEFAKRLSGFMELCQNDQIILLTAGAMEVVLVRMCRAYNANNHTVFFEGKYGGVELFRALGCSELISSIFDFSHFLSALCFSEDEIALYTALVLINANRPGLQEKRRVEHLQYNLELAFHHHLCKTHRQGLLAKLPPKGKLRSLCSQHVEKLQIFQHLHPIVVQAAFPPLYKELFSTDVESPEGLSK
#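 A Gal4/UAS one-hybrid system in insect cells: metallothionein-promoter Gal4–ROR gamma fusion plus Photinus luciferase reporter. Copper sulfate 700 uM final, 20 hr ambient incubation, luminescent detection after 10 min with reagent.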
# ELG1 DNA repair = qHTS screen for small molecules that inhibit ELG1-dependent DNA repair in human embryonic kidney (HEK293T) cells expressing luciferase-tagged ELG1 | HEK293T ELG1-luciferase reporter, luminescence, 16 h; DNA damage induced by 5-fluorouridine | Potency, µM (doses to about 46.1 µM), hits mostly inhibitors | actives 2.3% (n = 330,000) | AID 504467, 2011; also: nearly all actives have a fitted effect of over 55% in size
#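 DMSO vehicle served as the neutral condition. Each well held 2,000 cells given 5-fluorouridine plus compound; after 16 hr at 37 °C/5% CO2, ONE-Glo was added and luciferase measured 30 min later.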
# TDP1 cell CPT = qHTS for Inhibitors of human tyrosyl-DNA phosphodiesterase 1 (TDP1): qHTS in cells in presence of CPT | chicken DT40 Tdp1-/-;hTDP1 cells + 20 nM CPT, ATP luminescence, 48 h | Potency, µM (doses to about 46.2 µM), actives largely listed as inhibitors | actives 12% (n = 420,000) | AID 686979, 2013; also: nearly all actives have a fitted effect of over 55% in size
#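 Cell growth measured by CellTiter-Glo luminescence after a minimum 48 h, 37 C compound exposure with 20 nM CPT in Tdp1-knockout DT40 cells stably expressing hTDP1, seeded 400/well; qHTS titration format.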
# Numbers stand for hits; 0 = inactive; ? = inconclusive; - = not tested or not shown; [ ] = another dose, or the depositor's remark. Unless noted, calls follow the shape of the dose curve; as a rule, active = well fitted curve in the direction sought with a large enough effect; inconclusive = small, poorly fitted or top-dose-only effect, or another doubt; inactive = no such curve, though single readings can be large; an effect the other way counts as inactive or inconclusive.
SMILES,TDP1 cell noCPT,IL-1B inflam inh,VP16 counter,RORgamma inh,ELG1 DNA repair,TDP1 cell CPT
COc1ccc(CCn2c(SCCN3CCCCC3)nc3ccccc3c2=O)cc1OC,16µM,0,0,0,0,?
CCc1sc(C(=O)N2CCN(c3ccc(F)cc3)CC2)cc1C,14.6µM,0,0,0,0,?
CCOC(=O)c1sc(N)c(C(N)=O)c1C,0,0,0,0,0,0
CC/C(=N\NC(=S)Nc1cccc(C)c1)c1ccccc1,5.2µM,0,?,?,0,13µM
COc1ccc(-c2ccc(SCc3ccccn3)nn2)cc1OC,?,-55.7,0[10 µM],0,0,13µM
CCc1ccccc1NC(=O)c1cc(S(=O)(=O)NC2CCCC2)ccc1F,21µM,-,-,-,-,?
CCOC(=O)c1cc(C(=O)OCC)c(=O)[nH]c1C,?,0,0,0,0,?
Cc1ccc(C(=O)Nc2ccccc2C(=O)NCC2CCCO2)cc1 (stereo not drawn),0,0,0,0,?,0
CCOc1ccc(N2CC(C(=O)Nc3cccc(S(=O)(=O)N4CCCC4)c3)CC2=O)cc1 (stereo not drawn),0,0,-,-,0,0
CCOC(=O)c1cc(C#N)c(Oc2ccccc2OC)nc1-c1ccccc1,23µM,0,0,0,?,?
COC(=O)c1c(NC(=O)/C(C#N)=C/c2ccc(OC)cc2)sc2c1CCC2,0,-,-,-,-,0
Cc1ccc2c(c1)c1c(c(=O)n(-c3ccccc3)c(=O)n1Cc1ccccc1C)n2C,0,-,-,-,-,0
Cc1[nH]n(-c2ccccc2)c(=O)c1N=Nc1nccs1,23µM,0,5.6µM,5.6µM,?,18µM
Cc1ccc2c(=O)[nH]c(Nc3nc(C)cc(-c4ccccc4)n3)nc2c1,11.6µM,0,0,0,?,10.3µM
CCCCC/C=N/NC(=O)c1[nH]c2ccc([N+](=O)[O-])cc2c1C,?,0,0,?,0,0
Cc1ccc(C(=O)c2cc([N+](=O)[O-])ccc2N2CCCCC2)cc1C,5.17µM,0,0,0[10 µM],?,3.26µM
Cc1ccc(NC(=O)C2CCCC2)cc1S(=O)(=O)N1CCOCC1,0,0,-,-,0,0
Cc1cc(C)c(S(=O)(=O)Nc2cc(C)on2)c(C)c1,0,0,0,0,0,0
Cc1ccc(C)c(N2CCN(C(=O)Nc3cn(CC(C)C)c(=O)c4ccccc34)CC2)c1,16.4µM,-,-,-,-,13µM
Cc1ccc(OCC(=O)NC2CCS(=O)(=O)C2)c(C)c1 (stereo not drawn),0,0,0,0,0,0
Cc1ccc(C(C)C)c(OCC(=O)N2CCC(c3nc4ccccc4o3)CC2)c1,14.6µM,-,-,-,-,?
C=C(C[C@]1(C(=O)OC)CC2(CC=C(C)C)C(=O)C(C(=O)CC(C)C)=C(O)C(CC=C(C)C)(C1)C2=O)C(=O)OC (stereo partly drawn),-,-,0,0,-,-
c1ccc(Cn2ncc3c(N4CCN(c5ccccc5)CC4)ncnc32)cc1,16µM,?,-,-,-,18µM
Cc1cccc(C)c1OCc1cc(C(=O)N2CCN(Cc3nccn3C)CC2)no1,0,0,0,0,0,0
O=C(c1ccc2c(c1)N(Cc1cccc(Cl)c1)C(=O)c1ccccc1S2(=O)=O)N1CCN(Cc2ccccc2)CC1,9.2µM,-,-,-,-,14.6µM
CC1CCc2c(sc3ncnc(N4CCOCC4)c23)C1 (stereo not drawn),?,0,0,0,-,?
CC(/C=N/NC(=O)c1cc(-c2ccc(C)s2)[nH]n1)=C\c1ccccc1,2.6µM,0,0,0,?,8.2µM
CCN(CC)CCCNC(=O)CCC(=O)NNc1nc2ccccc2c2nc(C)nn12,0,0,?,17.8µM,0,0

# Screening data as filed in PubChem BioAssay.
